Laboratory results: ChEMBL document CHEMBL1201862, “PubChem BioAssay data set” (2004)
Among all 400,000 compounds or so, about 2,100 (0.53%) were called active. Inconclusive results (about 14%) are left out. How the calls were made is not given here. The full list was thinned out, with actives kept by preference.

These compounds were tested against Ataxin-2 (Homo sapiens) (UniProt Q99700) (assay: qHTS for Inhibitors of ATXN expression.).
Format: functional

Chain of Ataxin-2 (Homo sapiens) (Q99700 whole entry): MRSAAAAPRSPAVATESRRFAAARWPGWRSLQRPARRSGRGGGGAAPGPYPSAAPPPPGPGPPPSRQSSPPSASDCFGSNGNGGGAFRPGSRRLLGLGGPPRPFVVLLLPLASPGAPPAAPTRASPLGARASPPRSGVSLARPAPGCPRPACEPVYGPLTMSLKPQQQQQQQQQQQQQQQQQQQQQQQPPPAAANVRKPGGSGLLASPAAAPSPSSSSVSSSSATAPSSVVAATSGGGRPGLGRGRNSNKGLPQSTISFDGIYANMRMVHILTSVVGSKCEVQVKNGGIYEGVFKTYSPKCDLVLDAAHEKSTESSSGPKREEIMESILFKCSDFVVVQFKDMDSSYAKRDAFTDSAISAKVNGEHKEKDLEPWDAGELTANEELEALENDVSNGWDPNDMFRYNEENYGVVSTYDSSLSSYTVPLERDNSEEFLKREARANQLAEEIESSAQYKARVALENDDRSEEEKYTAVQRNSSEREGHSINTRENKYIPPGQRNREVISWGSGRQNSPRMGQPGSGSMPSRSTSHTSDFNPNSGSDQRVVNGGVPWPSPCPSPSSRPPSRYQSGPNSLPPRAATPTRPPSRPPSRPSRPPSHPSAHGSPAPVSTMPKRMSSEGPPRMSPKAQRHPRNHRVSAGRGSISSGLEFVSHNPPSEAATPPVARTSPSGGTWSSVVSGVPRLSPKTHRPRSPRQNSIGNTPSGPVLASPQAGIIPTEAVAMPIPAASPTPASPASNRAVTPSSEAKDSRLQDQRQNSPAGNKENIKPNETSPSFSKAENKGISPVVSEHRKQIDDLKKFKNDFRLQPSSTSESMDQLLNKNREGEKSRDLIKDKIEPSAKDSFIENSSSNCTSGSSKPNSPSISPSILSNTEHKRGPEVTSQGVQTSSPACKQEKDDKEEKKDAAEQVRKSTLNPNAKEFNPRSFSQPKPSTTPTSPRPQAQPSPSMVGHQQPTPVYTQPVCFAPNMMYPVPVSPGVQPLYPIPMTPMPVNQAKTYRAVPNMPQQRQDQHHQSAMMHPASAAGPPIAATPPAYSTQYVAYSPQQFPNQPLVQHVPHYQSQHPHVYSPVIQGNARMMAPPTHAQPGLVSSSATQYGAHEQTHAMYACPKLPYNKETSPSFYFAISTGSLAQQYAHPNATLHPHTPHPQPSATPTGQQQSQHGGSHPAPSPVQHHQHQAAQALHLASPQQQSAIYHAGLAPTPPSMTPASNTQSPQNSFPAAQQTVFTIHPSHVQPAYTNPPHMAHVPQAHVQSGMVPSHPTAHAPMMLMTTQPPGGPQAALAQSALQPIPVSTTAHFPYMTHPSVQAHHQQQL

Compound	Potency
O=C1C=CC(=O)N1CCCCCCN1C(=O)C=CC1=O	25.1 µM (active)
C(=C\c1ccco1)/C1=NN(c2ccccc2)C(c2ccco2)C1 (configuration not stated)	inactive
COCCCN=C(S)N1CCN(c2nc(-c3cccc(OC)c3)cs2)CC1	inactive
Nc1ncn([C@H]2O[C@@H](CO)[C@@H](O)[C@@H]2O)c(=O)n1	5.01 µM (active)
CCCc1cc(NC(=O)COC(=O)c2nccnc2N)n(-c2ccccc2)n1	inactive
CC(=O)c1ccc(N2CCN(C(=O)COc3ccc4ccccc4c3)CC2)cc1	inactive
COc1ccc(-c2csc(NC(C)c3nc4cc(Cl)c(Cl)cc4n3CCCO)n2)cc1 (configuration not stated)	39.8 µM (active)
CNc1cc(C)c(C#N)c2nc3ccccc3n12	inactive
COc1ccc(CN2CCCC(C(=O)N3CCCCC3)C2)cc1 (configuration not stated)	inactive
Cc1ccc(-c2nnn(CC(=O)N(c3cccc(F)c3)C(C(=O)NC(C)(C)C)c3ccco3)n2)o1 (configuration not stated)	inactive
C=CCC1=C/C(=C\c2c(N)n3nc(CC(=O)N4CCCC4)sc3nc2=O)C=C(OC)C1=O	inactive
O=C(COC(=O)Cn1cnc2ccccc2c1=O)NCc1ccccc1Cl	inactive
COc1ccc(-c2sc3cc(OC)ccc3c2-c2ccc(OCCN3CCCCC3)cc2)cc1	25.1 µM (active)
CN(C)c1ccc(N=Nc2ccc(S(=O)(=O)O)cc2)c2ccccc12	25.1 µM (active)
Cc1ccc(-n2ncc3c(NCCCN(C)C)ncnc32)cc1Cl	39.8 µM (active)
COc1cc2nc(CN3CCN(S(=O)(=O)c4ccc(C)c(C)c4)CC3)nc(O)c2cc1OC	inactive
COc1ccc(OC)c([N+]2=C3SCCCN3C(O)(c3ccccc3)C2)c1 (configuration not stated)	inactive
COc1ccc(N2C(=O)/C(=C\Nn3cnnc3)c3ccccc3C2=O)cc1	inactive
CCCCNc1c(-c2ccc(OC)c(SC3CCCCC3)c2)nc2cnccn12	inactive
CCC1(C)Cc2ccccc2-c2ncnc(O)c21 (configuration not stated)	inactive
CC(=O)CC1OC(O)=C(Br)/C1=N/Cc1ccccc1 (configuration not stated)	20 µM (active)
CC(=O)N1Cc2cc(C(=O)NCc3cccc(F)c3)nc(-c3cccc(C4=CCCCC4)c3)c2[C@H]1CCO	35.5 µM (active)

Compound	Potency
COc1ccc(CNC(=O)CN2C(=O)NC(C)(c3ccc(C(C)(C)C)cc3)C2=O)cc1 (configuration not stated)	inactive
Cc1nn(Cc2ccc(Cl)cc2Cl)c(C)c1NC(=O)CCl	25.1 µM (active)
Cc1ccc2nc(-c3ccccc3)c(Cc3cccc(F)c3)n2c1	31.6 µM (active)
COC(=O)c1ccc(NCc2c(O)ccc(O)c2Br)cc1Cl	28.2 µM (active)
O=c1c2cc(F)ccc2sn1-c1ccc(F)cc1	35.5 µM (active)
Cc1ccc(NC(=O)C2CCN(C(=O)c3ccco3)CC2)cc1	inactive
CS(=O)(=O)N(Cc1ccccc1)c1ccc(C(=O)Nc2cccc(Cl)c2)cc1	17.8 µM (active)
COc1ccc(C)cc1NC(=O)CN(C)S(=O)(=O)c1ccc2c(c1)CC(C)N2C(C)=O (configuration not stated)	inactive
CC1(C)CC2CC(C)(CN2C(S)=Nc2ccccc2)C1 (configuration not stated)	inactive
CCN1CCN(c2nc3c(C)cccn3c(=O)c2/C=C(\C#N)C(=O)NC)CC1	inactive
CN1C(=O)c2ccc(N3CCCC3)cc2C1=O	inactive
CN(C)c1nc(-c2cccs2)cc(C(F)(F)F)c1C#N	inactive
C/C(=N\Nc1nc2ccccc2[nH]1)c1ccc(Cl)s1	inactive
Cc1ccc(/C=N/Nc2nc3ccccc3s2)o1	inactive
N#Cc1c(N)n(Cc2ccccc2)c(=O)c2cc([N+](=O)[O-])ccc12	inactive
O=C1CCCc2nc3c(cc21)C(O)Oc1c-3ccc2ccccc12 (configuration not stated)	inactive
CC1=CC2=NC(=O)/C(=C/c3coc4ccc(Cl)cc4c3=O)C(=N)N2O1	inactive
COc1ccccc1Cc1c(-c2ccc(OC)c(OC)c2)nc2ccc(Cl)cn12	39.8 µM (active)
CN1CCN(c2ccc(NC(=O)c3ccc(-c4ccc(Cl)cc4)o3)cc2)CC1	25.1 µM (active)
Cc1cccc(C(=O)/N=c2/c(C#N)cc3c(=O)n4cccc(C)c4nc3n2Cc2ccco2)c1	inactive
COc1ccc(CN(C)CC(O)COc2ccc(-c3ccccc3)cc2)cc1OC (configuration not stated)	11.2 µM (active)
CCCCN1C(=O)C(O)(CC(=O)c2ccc(C)cc2C)c2cc(Br)ccc21 (configuration not stated)	31.6 µM (active)

Compound	Potency
O=C(O)C(c1ccccc1)N1C(=O)/C(=C\c2ccc(O)c(O)c2)SC1=S (configuration not stated)	39.8 µM (active)
CCCCNC(=O)c1cc2nc(-c3ccc(OC)cc3)cc(C(F)(F)F)n2n1	inactive
Cc1ccc(C2C=C(c3ccc(F)cc3)Nc3nc(CCCO)nn32)cc1 (configuration not stated)	inactive
CSCCC(NC(=O)COc1ccccc1)C(=O)N(C)Cc1ccc(Cl)cc1Cl (configuration not stated)	inactive
COc1ccc(OC)c(Nc2nc(-c3ccccc3O)nc3ccccc23)c1	inactive
CCCCN=c1nc(S)n(-c2ccccc2)c(C)c1C(C)=O	39.8 µM (active)
Cc1ccccc1C1N=C2Oc3ccccc3C=C2C(=O)N1 (configuration not stated)	inactive
COc1cccc(CNc2nc(NCc3cccs3)nc3ccsc23)c1	39.8 µM (active)
CCOc1ccc2nc(O)c(CN(Cc3cccs3)Cc3nnnn3C(C)(C)CC)cc2c1	35.5 µM (active)
COc1cc(C(CC(=O)Nc2ccc(Cl)cn2)N2Cc3ccccc3C2=O)cc(OC)c1OC (configuration not stated)	inactive
Nc1ccc(C(=O)NCc2ccccc2)cc1	inactive
CCn1cc(C(=O)N(C)Cc2ccc(OC(F)F)cc2)c(=O)c2ccc(C)nc21	inactive
CCOC(=O)C1=C(C#N)C(C(=O)OCC)c2ncccc21 (configuration not stated)	inactive
CCCCCn1c(-c2cccc(C)c2)nc2ccccc21	35.5 µM (active)
CCOC(=O)c1sc2nc(C)cc(-c3ccccc3)c2c1N	inactive
COc1cc(OC)c2c(C)cc(=O)oc2c1C(CCN1CCOCC1)c1ccc2c(c1)OCO2 (configuration not stated)	20 µM (active)
Cc1c(O)c(CN2CCCCC2)cc2c3c(c(=O)oc12)CCC3	inactive
COc1ccc(-c2nnc(-c3ccccc3)o2)cc1OC	inactive
COc1ccc(-n2c(N)c(C(=O)NCC3CCCO3)c3nc4ccccc4nc32)c(OC)c1 (configuration not stated)	inactive
CN(C)C(=O)COc1ccc2c(-c3ccccc3)cc(=O)oc2c1	inactive
O=C(NCCO)c1ccc2nc(Cc3cccc(Cl)c3)oc2c1	inactive
Fc1ccc(N2CCN(C(S)=NCc3ccco3)CC2)cc1	inactive

Compound	Potency
C[C@H](CO)N1C[C@H](C)[C@@H](CN(C)S(=O)(=O)c2ccc(F)cc2)Oc2c(NC(=O)Nc3ccc(C(F)(F)F)cc3)cccc2C1=O	35.5 µM (active)
COc1ccc(-c2nc(NC(=O)c3ccc(OCC(=O)Nc4ccc(F)cc4)c(OC)c3)sc2C)cc1	11.2 µM (active)
O=C1OCCN1C(=O)[C@H]1[C@H](c2ccccc2)C(c2ccc(F)cc2)=NN1c1ccccc1	inactive
O=C(NCCCn1ccnc1)c1ccc(-c2ccccc2)cc1	inactive
Cc1cc2oc3cc(NCCC4CCCN4C)ccc3c(=O)c2cc1C (configuration not stated)	inactive
CCOC(=O)c1cc2c(=O)n3ccccc3nc2n(Cc2ccco2)/c1=N/C(=O)c1ccc(OC)cc1OC	inactive
CCOC(=O)c1c(N)n(C2CC(C)(C)NC(C)(C)C2)c2nc3ccccc3nc12	inactive
Cc1cccc(-n2cnc(C(=O)N3CCN(C)CC3)c2)n1	inactive
Cn1c(CNc2ccccc2O)nc2ccccc21	inactive
CCCCc1c(-c2ccc(OC)cc2)ncn1CCc1ccccc1OC	39.8 µM (active)
CC1=CC(C)(C)Nc2ccc(OC(=O)CCN3C(=O)c4ccccc4C3=O)cc21	25.1 µM (active)
Cc1ccc2c(N)c(C(=O)c3ccccc3)sc2n1	inactive
Cc1cccc(N(C(=O)c2nsc(Cl)c2Cl)C(C(=O)NC2CCCC2)c2ccc(O)cc2)c1C (configuration not stated)	17.8 µM (active)
CCOC(=O)c1cc2c(=O)n3ccccc3nc2n(Cc2ccco2)/c1=N\C(=O)c1cccc(Br)c1	inactive
O=C(O)c1ccc2nc(-c3cc4cc(Cl)ccc4oc3=O)[nH]c2c1	inactive
COc1ccc(OCC(O)CNCCOc2ccccc2OC)c(C(C)(C)C)c1 (configuration not stated)	20 µM (active)
CC(=O)c1cccc(NC(=O)/C=C/c2ccc([N+](=O)[O-])s2)c1	5.97 µM (active)
SC1=NCN(Cc2ccco2)CN1	inactive
CCN(CC)c1ccc2c(C)c(CN3CCOCC3)c(=O)oc2c1	inactive
CCCCC[C@H](O)/C=C/C1C(=O)C=C[C@H]1C/C=C\CCCC(=O)OC (some centres not stated)	35.5 µM (active)
COc1cc2c(cc1OC)CN(Cc1cc(=O)n3c(-c4ccccc4)csc3n1)CC2	inactive
